Compounds with a hit are over-represented: about 3.3% of the library has one in this group of screens.
UBC9 SUMO inh = blocks human SUMOylation mediated by UBC9. HTRF SUMOylation assay, SAE1/SAE2 + UBC9, in vitro. inhibition, % at 35 µM. 290,000 compounds, 0.36% hits. P63279; in the data active = inhibition above about 50%, passing the limit was not always enough
HGIII-sPLA2 inh = Inhibits HGIII-sPLA2 liposome hydrolysis, primary screen | inhibition, % at 12.2 µM | 370,000 compounds, 0.56% hits | AID 743126 | Q9NZ20 | QFRET BODIPY PC-A2 liposome hydrolysis, fluorescence;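 active = inhibition above mean plus 3 SD of compounds lying within the high and low control bounds, cut at about 19% in these data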
Target sequence (Q9NZ20 whole entry, looked up): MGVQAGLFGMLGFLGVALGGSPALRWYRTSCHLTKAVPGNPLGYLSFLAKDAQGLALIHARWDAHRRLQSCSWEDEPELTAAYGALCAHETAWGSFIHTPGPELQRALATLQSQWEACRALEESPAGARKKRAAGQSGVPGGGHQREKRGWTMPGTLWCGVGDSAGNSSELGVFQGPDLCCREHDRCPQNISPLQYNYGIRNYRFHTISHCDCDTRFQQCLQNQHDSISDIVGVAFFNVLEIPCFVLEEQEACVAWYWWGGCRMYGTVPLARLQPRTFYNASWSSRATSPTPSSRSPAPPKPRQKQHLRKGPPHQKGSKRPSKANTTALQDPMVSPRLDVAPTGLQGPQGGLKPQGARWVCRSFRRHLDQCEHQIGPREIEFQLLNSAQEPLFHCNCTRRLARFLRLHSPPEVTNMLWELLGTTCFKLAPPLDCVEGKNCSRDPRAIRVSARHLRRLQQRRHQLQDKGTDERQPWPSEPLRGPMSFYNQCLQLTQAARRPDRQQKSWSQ
GRIN3A LBD mod = modulates the human NR3A ligand-binding domain. Tm shift relative to glycine control, % at 25 µM. NR3A LBD differential scanning fluorimetry, Tm shift; 0% = protein alone, 100% = glycine-bound protein. 340,000 compounds, 2.5% hits;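 active = melting temperature shift of at least 10% of the positive control shift, at one fixed dose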
UBC13 polyUb = human UBC13 polyubiquitination inhibition | P61088 | inhibition, % at 20 µM | AID 485273 | 330,000 compounds, 0.47% hits | UBC13 polyubiquitin chain formation, TR-FRET; in the data active = inhibition above about 45%, passing the limit was not always enough
Target sequence (P61088 whole entry, looked up): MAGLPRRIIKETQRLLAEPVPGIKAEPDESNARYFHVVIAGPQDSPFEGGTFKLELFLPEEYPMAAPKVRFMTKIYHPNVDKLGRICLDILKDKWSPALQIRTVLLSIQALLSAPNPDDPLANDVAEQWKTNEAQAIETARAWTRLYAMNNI
Casp3 counter = counter-screen for UBC13 inhibitors: human caspase-3 inhibition. Recombinant caspase-3, Caspase-Glo 3/7 luminescence, 60 min. 1,400 compounds, 4% hits. inhibition, % at 20 µM. shares compounds with UBC13 polyUb;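 active = mean inhibition across replicates above about 26%, limit read from the data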
UBC13 conf = confirmation of human UBC13 polyubiquitin inhibitors. AID 488859. UBC13 polyubiquitination, TR-FRET, biochemical. 1,400 compounds, 68% hits. inhibition, % at 10 µM. shares compounds with UBC13 polyUb; in the data active = inhibition above about 45%
hGIII sPLA2 conf = human GIII-sPLA2 inhibition, confirmation; recombinant hGIII-sPLA2, BODIPY PC-A2 QFRET fluorescence; 2,000 compounds, 34% hits; AID 743280; inhibition, % at 12.2 µM; shares compounds with HGIII-sPLA2 inh;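 active = mean inhibition across triplicates above the hit cutoff set in the earlier primary screen, cut at about 19% in these data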
BODIPY interf = counter-screen for HGIII-sPLA2 inhibitors: 535nm fluorescence interference; shares compounds with HGIII-sPLA2 inh; BODIPY FL product fluorescence interference, QFRET; inhibition, % at 12.2 µM; 2,000 compounds, 8.5% hits;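 active = average inhibition above the solvent-only control mean plus 3 SD, cut at about 6% in these data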
BODIPY interf DR = 535nm optical interference dose response, HGIII-sPLA2 counter-screen; IC50, µM; 240 tested, under 10 active; BODIPY FL product fluorescence interference, cell-free; AID 743455; shares compounds with HGIII-sPLA2 inh;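 active = IC50 at or below 10 µM; inactive = IC50 above 10 µM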
Each line names hits and unclear results; the compound was inactive in the other large screens (follow-up assays come after a bar, where shown).

O=C(NC(NC(=S)Nc1ccccc1O)C(Cl)(Cl)Cl)c1ccco1 (stereo not given)	none
O=C(NCC1COc2ccccc2O1)c1ccc(F)c(S(=O)(=O)N2CCOCC2)c1 (stereo not given)	none (no result: UBC9 SUMO inh)
C#CCOCCOCCOCCNc1nc(N2CCN(C(=O)CCCCCCCCCCNC(=O)Cn3cc(C[C@@H](C)O)nn3)CC2)nc(N2CCN(C(=O)CCCCCCCCCCNC(=O)[C@@H]([C@H](C)CC)n3cc(CCCCCN)nn3)CC2)n1	UBC13 polyUb 119.8 (no result: UBC9 SUMO inh, HGIII-sPLA2 inh) | Casp3 counter inactive | UBC13 conf 121.4
C=CCn1c(CSc2nnc(-c3ccccc3)n2C)n[nH]c1=S	none
CCOC(=O)[C@H]1[C@H]2COc3cc(OC)ccc3[C@@H]2N2C(=O)c3cc(OC)ccc3NC(=O)[C@@]12C	HGIII-sPLA2 inh 26 (no result: UBC9 SUMO inh) | hGIII sPLA2 conf inactive | BODIPY interf inactive
CC(C)N(C(=S)NC1CC2CCC1C2)c1ccccc1 (stereo not given)	none
Cc1noc(C)c1NC(=O)Nc1ccc2c(c1)C(=O)N(C)[C@H]1CC[C@H](CC(=O)NCc3ccc(Cl)cc3)O[C@@H]1CO2	none (no result: UBC9 SUMO inh, GRIN3A LBD mod, UBC13 polyUb)
O=C1CC(c2ccc3ccccc3c2)N=C2N(Cc3ccc4c(c3)OCO4)C/C(=C/c3ccccc3)N12 (stereo not given)	none (no result: UBC9 SUMO inh, GRIN3A LBD mod, UBC13 polyUb)
COc1cc(C(=O)NC2CCCCN(C(C)C)C2=O)cc(OC)c1OC (stereo not given)	none (no result: UBC9 SUMO inh, GRIN3A LBD mod, UBC13 polyUb)
c1ccc(C2(CN3CCNC[C@H]3Cc3cccc4ccccc34)CC2)cc1	HGIII-sPLA2 inh 23, UBC13 polyUb 59 (no result: UBC9 SUMO inh) | Casp3 counter inactive | UBC13 conf 48 | hGIII sPLA2 conf inactive | BODIPY interf inactive
Cc1ccc(C(=O)CSc2nnc(-c3ccccn3)n2-c2ccccc2)cc1	none (no result: UBC9 SUMO inh, GRIN3A LBD mod, UBC13 polyUb)
C=CCn1c(CSc2ccc(C)cc2)n[nH]c1=S	HGIII-sPLA2 inh 22.1 | hGIII sPLA2 conf 24.7 | BODIPY interf inactive
CCCCC(=O)Nc1ccc(NC(=S)NC(=O)c2ccco2)cc1OC	HGIII-sPLA2 inh 31 | hGIII sPLA2 conf inactive | BODIPY interf inactive
O=C(NC(=S)NC1CCC(O)CC1)c1ccco1 (stereo not given)	HGIII-sPLA2 inh 19.7 (no result: UBC9 SUMO inh) | hGIII sPLA2 conf inactive | BODIPY interf inactive
CCC(=O)Nc1ccc2c(c1)C(=O)N(C)[C@@H]1CC[C@@H](CC(=O)NCCN3CCCCC3)O[C@H]1CO2	HGIII-sPLA2 inh 21 (no result: UBC9 SUMO inh, GRIN3A LBD mod, UBC13 polyUb) | hGIII sPLA2 conf inactive | BODIPY interf inactive
CC1CN(Cc2cc(=O)oc3cc(O)c(Cl)cc23)CC(C)O1 (stereo not given)	none
CCc1nc2ccccc2c(C(=O)OCCN2C(=O)c3ccccc3C2=O)c1C	UBC13 polyUb 52.0 | Casp3 counter inactive | UBC13 conf 70.2
S=c1[nH]nc(-c2ccccc2Br)n1Cc1ccccc1	HGIII-sPLA2 inh 26 | hGIII sPLA2 conf inactive | BODIPY interf inactive
CCC[C@H]1[C@@H](N(C)Cc2cccs2)CC[C@@]23CCCN2C(=O)CCC[C@@H]13	none (no result: UBC9 SUMO inh, GRIN3A LBD mod, UBC13 polyUb)
N#Cc1c(C(F)(F)F)cc(-c2ccco2)nc1SCc1ccccn1	HGIII-sPLA2 inh 19.7 | hGIII sPLA2 conf inactive | BODIPY interf inactive
CCC(=O)NC(c1ccc(Cl)cc1Cl)c1ccc2cccnc2c1O (stereo not given)	UBC9 SUMO inh 50.1, HGIII-sPLA2 inh 32.8 | hGIII sPLA2 conf 25.3 | BODIPY interf inactive
COc1cc(-c2n[nH]c(=S)n2-c2cccc(C(F)(F)F)c2)cc(OC)c1OC	HGIII-sPLA2 inh 26 | hGIII sPLA2 conf 25 | BODIPY interf inactive
COc1cccc(C2C(C(=O)OC(C)C)=C(C)N=c3s/c(=C\c4ccc(C(=O)O)cc4)c(=O)n32)c1 (stereo not given)	none
Cc1ccc(N(CC(=O)Nc2cc(C)cc(C)c2)S(=O)(=O)c2c(C)noc2C)cc1	none
CC1(C)CC(=O)C(Sc2ccccc2C(=O)O)=C(O)C1	HGIII-sPLA2 inh 22.7 | hGIII sPLA2 conf inactive | BODIPY interf inactive
CCOC(=O)[C@H]1[C@H]2COc3cc(OC)ccc3[C@@H]2N2C(=O)c3ccc(C)cc3NC(=O)[C@@]12C	HGIII-sPLA2 inh 25 (no result: UBC9 SUMO inh) | hGIII sPLA2 conf inactive | BODIPY interf inactive
COc1ccc(N=Nc2ccc(O)c3ncccc23)cc1	none
O=C(COc1ccc(F)c(Cl)c1)N[C@H]1CCCN(CC2CC2)C1	none (no result: UBC9 SUMO inh, GRIN3A LBD mod, UBC13 polyUb)
Cc1ccccc1NC(=O)COC(=O)c1cccnc1	none
COC(=O)C(C(=O)OC)[C@H]1C=C[C@@H](C(=O)NS(=O)(=O)c2ccc(C)cc2)N(C(C)=O)C1	none (no result: UBC9 SUMO inh, GRIN3A LBD mod, UBC13 polyUb)
CCC1Cc2[nH]c(=S)[nH]c(=O)c2C(c2ccc(Cl)cc2)O1 (stereo not given)	HGIII-sPLA2 inh 21 (no result: UBC9 SUMO inh, GRIN3A LBD mod, UBC13 polyUb) | hGIII sPLA2 conf inactive | BODIPY interf inactive
Oc1ccc(-c2nnc(-c3ccc(O)cc3)nn2)cc1	none
CCc1ccc2c(CN3CCOCC3)cc(=O)oc2c1	none
CCCCNC(=O)C1(C(C)=O)CC(C(=O)OCC)=NO1 (stereo not given)	none (no result: UBC9 SUMO inh, GRIN3A LBD mod, UBC13 polyUb)
CC(C)(C)c1ccc(S(=O)(=O)N2CCC(C(=O)NCCC3=CCCCC3)CC2)cc1	none (no result: UBC9 SUMO inh, GRIN3A LBD mod, UBC13 polyUb)
O=C(O)C1Nc2c(Cl)cc(Cl)cc2C2C=CCC12 (stereo not given)	none (no result: HGIII-sPLA2 inh, UBC13 polyUb)
CN(C)c1cccc(/C=C2\CC3(OC(=O)c4ccccc4)CCCN2C3)c1 (stereo not given)	none (no result: UBC9 SUMO inh, GRIN3A LBD mod, UBC13 polyUb)
COc1ccc(-c2oc(=O)c3cc(OC)c(OC)cc3c2C#CC2(O)CCCCC2)cc1	GRIN3A LBD mod 12.9, UBC13 polyUb 46.6 (no result: UBC9 SUMO inh) | Casp3 counter inactive | UBC13 conf inactive
NC(=O)C1(Nc2ccc(-c3ccc(Cl)cc3)cc2)CCCC1	HGIII-sPLA2 inh 22 (no result: UBC9 SUMO inh, UBC13 polyUb) | hGIII sPLA2 conf inactive | BODIPY interf inactive
O=C(OCc1cn(Cc2cccc(F)c2F)nn1)N1CCCC1	none (no result: UBC9 SUMO inh, GRIN3A LBD mod, UBC13 polyUb)
COc1cc2c(cc1OC)C(c1ccccc1)=NCC2	HGIII-sPLA2 inh 26.6 | hGIII sPLA2 conf inactive | BODIPY interf inactive
C#CCOCCOCCOCCNc1nc(N2CCN(C(=O)CCCCCCCCCCNC(=O)[C@H](CCCCN)n3cc(C)nn3)CC2)nc(N2CCN(C(=O)CCCCCCCCCCNC(=O)[C@@H]([C@H](C)O)n3cc(C)nn3)CC2)n1	GRIN3A LBD mod 25.8, UBC13 polyUb 116.7 (no result: UBC9 SUMO inh, HGIII-sPLA2 inh) | Casp3 counter inactive | UBC13 conf 110.9
O=C(CN(Cc1cccs1)S(=O)(=O)c1ccc(S(=O)(=O)N2CCCCC2)cc1)Nc1ccccc1	HGIII-sPLA2 inh 20.9 | hGIII sPLA2 conf inactive | BODIPY interf inactive
CC(C)(C)C(=O)NC1CCCCN(Cc2cccc(C(F)(F)F)c2)C1=O (stereo not given)	none (no result: UBC9 SUMO inh, GRIN3A LBD mod, UBC13 polyUb)
Cc1cc(NC(=O)c2cc(Cl)ccc2Cl)no1	none
